Values joined by “and” are separate entries in the source; they are usually repeats but may differ in a detail not shown here. Equal entries are not always repeated. Inconclusive results are not listed. Some structures have more than one record in an assay (separate samples or runs), and their calls can disagree. Active and inactive are the calls of the source. The call rests on the fitted dose curve; in most records, active means well fitted curve in the direction sought with a large enough effect in the repeat runs; inconclusive means weak or mixed curves; inactive means no such curve, though single readings can be large; an effect the other way counts as inactive or inconclusive.
Experiments:
[1] = qHTS RealTime-Glo MT Cell Viability Assay in HepG2 cells - 24 hour (AID 1224867); further: nearly all actives have a fitted effect of over 50% in size
In short: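 HepG2 suspension premixed with RealTime-Glo reagents is plated at 600 cells per well and left 5 h at 37 C/5% CO2. Compounds in DMSO then go in, and bioluminescence reflecting viable cell number is recorded over 40 h.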

[2] = qHTS RealTime-Glo MT Cell Viability Assay in HEK293 cells - 32 hour (AID 1224868); further: top concentration of the series differs between compounds; nearly all actives have a fitted effect of over 50% in size
In short: (§1)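 Reads taken at 0, 8, 16, 24, 32 and 40 h from the same wells. HEK293 cells (600/well) carried RealTime-Glo reagents from seeding, with compound added after a 5 h settle at 37 C.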

[3] = A CellTox Green Cytotoxicity Assay to monitor cytotoxicity in HEK293 cells - 0 hour (AID 1224869); further: nearly all actives have a fitted effect of over 50% in size; further: potency means the concentration at half of the fitted maximal effect
In short: (§2)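 HEK293 cells premixed with CellTox Green dye were seeded at 600 cells/well and left 5 h at 37 C/5% CO2 before pin transfer of 23 nL compound in DMSO. Fluorescence from dye bound to dead-cell DNA was read during 40 h treatment.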

[4] = qHTS RealTime-Glo MT Cell Viability Assay in HepG2 cells - 40 hour (AID 1224870); further: nearly all actives have a fitted effect of over 50% in size
In short: (§3)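 HepG2 cells (600/well) mixed with RealTime-Glo MT reagent, settled 5 h at 37 C/5% CO2 before compound addition. Nonlytic NanoLuc luminescence from viable-cell prosubstrate reduction read repeatedly during 40 h treatment at 37 C.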

[5] = A CellTox Green Cytotoxicity Assay to monitor cytotoxicity in HEK293 cells - 40 hour (AID 1224871); further: nearly all actives have a fitted effect of over 45% in size; further: potency means the concentration at half of the fitted maximal effect
In short: as §2

[6] = qHTS RealTime-Glo MT Cell Viability Assay in HEK293 cells - 16 hour (AID 1224872)
In short: as §1

[7] = qHTS RealTime-Glo MT Cell Viability Assay in HepG2 cells - 8 hour (AID 1224873); further: nearly all actives have a fitted effect of over 55% in size
In short: as §3

[8] = A CellTox Green Cytotoxicity Assay to monitor cytotoxicity in HEK293 cells - 24 hour (AID 1224875); further: series mostly up to about 77 µM; nearly all actives have a fitted effect of over 45% in size
In short: as §2

[9] = qHTS RealTime-Glo MT Cell Viability Assay in HEK293 cells - 40 hour (AID 1224874); conditions: RealTime-Glo luminescence; max response: stronger effect = lower value; further: nearly all actives have a fitted effect of over 50% in size; further: potency means the concentration at half of the fitted maximal effect
In short: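 HEK293 cells mixed with RealTime-Glo reagents (NanoLuc plus cell-permeant prosubstrate) at 600 cells/well, preincubated 5 h at 37 C/5% CO2, then given 23 nL compound in DMSO. Nonlytic luminescence from viable cells was read at 0, 8, 16, 24, 32 and 40 h.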
On the % scale 0 is the no-effect control and ±100 the full control effect.

Cn1cc(-c2ccccc2)c(=O)c(-c2cccc(C(F)(F)F)c2)c1
inactive: outcome [1] | Potency [2] | Potency [3] | outcome [4] | Potency [5] | outcome [6] | outcome [7] | Potency [8]

COCCl
inactive: outcome [1] | Potency [3] | outcome [4] | Potency [5] | outcome [6] | outcome [7] | max response [9] -4.66% and 2.93% | Potency [8]

NCCc1ccc(O)cc1
inactive: outcome [1] | Potency [3] | outcome [4] | Potency [5] | outcome [6] | outcome [7] | max response [9] -18.4% and 1.96% | Potency [8]

CCCN(CCC)c1c([N+](=O)[O-])cc(C(F)(F)F)cc1[N+](=O)[O-]
1.55 µM (active) and inactive: Potency [3]
inactive: outcome [1] | outcome [4] | Potency [5] | outcome [7] | max response [9] -12.8% and 1.59%

Cc1ccc([N+](=O)[O-])cc1C
inactive: outcome [1] | Potency [3] | outcome [4] | Potency [5] | outcome [7] | max response [9] -0.25% and 2.38% | Potency [8]

[O-][Cl+2]([O-])O
inactive: outcome [1] | Potency [3] | outcome [4] | Potency [5] | outcome [7] | max response [9] 11.8% and -2.78% | Potency [8]

CCC[N+](=O)[O-]
38.2 µM (active) and inactive: Potency [5]
inactive: outcome [1] | Potency [3] | outcome [4] | outcome [6] | outcome [7] | max response [9] 7.7% | Potency [8]

ClCCBr
inactive: outcome [1] | Potency [3] | outcome [4] | Potency [5] | outcome [7] | max response [9] -0.15% and 0.955% | Potency [8]

CC(C)NC(=O)N1CC(=O)N(c2cc(Cl)cc(Cl)c2)C1=O
inactive: outcome [1] | Potency [3] | outcome [4] | Potency [5] | outcome [7] | Potency [8]

Nc1ccc(Br)cc1
inactive: outcome [1] | Potency [3] | outcome [4] | Potency [5] | outcome [6] | outcome [7] | max response [9] -1.58% and -21.4% | Potency [8]

CCNc1nc(NC(C)C)nc(SC)n1
inactive: outcome [1] | Potency [3] | outcome [4] | Potency [5] | outcome [6] | outcome [7] | max response [9] -1.45% | Potency [8]

Cc1cc(Cl)ccc1O
inactive: outcome [1] | Potency [3] | outcome [4] | Potency [5] | outcome [6] | outcome [7] | max response [9] 4.2% and 2.39% | Potency [8]

OC(O)C(Cl)(Cl)Cl
inactive: outcome [1] | Potency [3] | outcome [4] | Potency [5] | outcome [6] | outcome [7] | max response [9] -9.37% and 5.84% | Potency [8]

CCCCN(CCCC)SN(C)C(=O)Oc1cccc2c1OC(C)(C)C2
inactive: outcome [1] | Potency [3] | outcome [4] | Potency [5] | outcome [7] | max response [9] -26.5% | Potency [8]

O=c1[nH]c2ccccc2c(=O)o1
inactive: outcome [1] | Potency [3] | outcome [4] | Potency [5] | outcome [6] | outcome [7] | max response [9] -0.172% | Potency [8]

CC(C)(C)OOC(C)(C)C
inactive: outcome [1] | Potency [3] | outcome [4] | Potency [5] | outcome [6] | outcome [7] | max response [9] 1.79% and 12.3% | Potency [8]

ClCc1cccnc1
inactive: outcome [1] | Potency [3] | outcome [4] | Potency [5] | outcome [7] | max response [9] 2.33% and -1.14% | Potency [8]

c1ccc2c(c1)Oc1ccccc1O2
inactive: outcome [1] | Potency [3] | outcome [4] | Potency [5] | outcome [6] | outcome [7] | max response [9] 4.43% and 0.097% | Potency [8]

CCN(CC)CCO
inactive: outcome [1] | Potency [3] | outcome [4] | Potency [5] | outcome [6] | outcome [7] | max response [9] 2.53% and -12.7% | Potency [8]

NCC(O)c1ccc(O)cc1 (stereo unspecified)
inactive: outcome [1] | Potency [3] | outcome [4] | Potency [5] | outcome [7] | max response [9] -6.22% and 3.7% | Potency [8]

CN(N=O)c1ccccc1
inactive: outcome [1] | Potency [3] | outcome [4] | Potency [5] | outcome [6] | outcome [7] | max response [9] 9.26% and 4.33% | Potency [8]

CCCCN(CC)C(=O)SCCC
inactive: outcome [1] | Potency [3] | outcome [4] | Potency [5] | outcome [7] | max response [9] 0.284% | Potency [8]

BrCCBr
inactive: outcome [1] | Potency [3] | outcome [4] | Potency [5] | outcome [6] | outcome [7] | max response [9] 4.67% and 8.82% | Potency [8]

CN(C)[C@@H]1C(=O)C(C(N)=O)=C(O)[C@@]2(O)C(=O)C3=C(O)c4c(O)cccc4[C@@](C)(O)[C@H]3C[C@@H]12
inactive: outcome [1] | Potency [3] | outcome [4] | Potency [5] | outcome [7] | max response [9] 8.71% and 13.3% and -4.27% | Potency [8]

CC(C)(Cl)Cl
inactive: outcome [1] | Potency [3] | outcome [4] | Potency [5] | outcome [6] | outcome [7] | max response [9] 0.337% and 2.87% | Potency [8]

C=C(C)CCl
inactive: outcome [1] | Potency [3] | outcome [4] | Potency [5] | activity change, negative = cytotoxicity [6] 7.57% [at 6.97 µM] | outcome [7] | max response [9] 0.792% and 2.61% | Potency [8]

CCCC1COC(Cn2cncn2)(c2ccc(Cl)cc2Cl)O1 (stereo unspecified)
inactive: outcome [1] | Potency [3] | outcome [4] | outcome [7]
active: Potency [9] 25 µM and 21.9 µM

COC(=O)NS(=O)(=O)c1ccc(N)cc1
inactive: outcome [1] | Potency [3] | outcome [4] | Potency [5] | outcome [7] | max response [9] 15.7% and 20.4% | Potency [8]

CC(=O)C=C(C)C
inactive: outcome [1] | Potency [3] | outcome [4] | Potency [5] | outcome [6] | outcome [7] | max response [9] 1.7% and 8.25% | Potency [8]

CON(C)C(=O)Nc1ccc(Cl)c(Cl)c1
inactive: outcome [1] | Potency [3] | outcome [4] | Potency [5] | outcome [6] | outcome [7] | max response [9] -28.4% | Potency [8]
active: Potency [9] 43.6 µM

Nc1ccccc1C(=O)O
inactive: outcome [1] | Potency [3] | outcome [4] | Potency [5] | outcome [6] | outcome [7] | max response [9] 10.4% and 8.34% | Potency [8]

CCOP(=S)(OCC)Oc1cnc2ccccc2n1
inactive: outcome [1] | Potency [3] | outcome [4] | Potency [5] | outcome [6] | outcome [7] | max response [9] 0.949% | Potency [8]

CCC[CH2][Sn]([Cl])([Cl])[Cl]
inactive: outcome [1] | Potency [3] | outcome [4] | Potency [5] | outcome [6] | outcome [7] | Potency [8]

O=S(=O)(c1ccc(O)cc1)c1ccc(O)cc1
inactive: outcome [1] | Potency [3] | outcome [4] | Potency [5] | outcome [7] | max response [9] -19.2% | Potency [8]

Clc1cccc(Cl)c1Cl
inactive: outcome [1] | Potency [3] | outcome [4] | Potency [5] | outcome [7] | max response [9] 14.5% | Potency [8]

Cc1[nH]c(=O)n(C(C)(C)C)c(=O)c1Cl
inactive: outcome [1] | Potency [3] | outcome [4] | Potency [5] | outcome [6] | outcome [7] | max response [9] -2.63% and 1.93% | Potency [8]

O=[N+]([O-])c1ccccc1
inactive: outcome [1] | Potency [3] | outcome [4] | Potency [5] | outcome [6] | outcome [7] | max response [9] 6.12% and 17.8% | Potency [8]

Clc1ccccc1Cl
inactive: outcome [1] | Potency [3] | outcome [4] | Potency [5] | outcome [6] | outcome [7] | max response [9] 2.45% and -10.4% | Potency [8]

From PubChem BioAssay (Tox21)
